Measurements as given in PubChem BioAssay AID1159580 (chemical genetic matrix, 2015).
Out of some 5,500 compounds screened, about 2,000 (36%) were called active. Another 18% or so got no clear call; they are omitted. Rule as the data show it: active = normalized growth mostly below about 0.91 (no sharp cut-off); inconclusive = no clear call, values can overlap the other calls; inactive = mostly above about 0.92. Some of the results follow.

Assay: chemical genetic growth profiling, strain panel (AID 1159580);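 also: tested at 20 µM; growth read once vehicle control cultures reached saturation at 30 °C; 1 = growth at the plate median or of vehicle wells; lower values mean less growth of the strain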
Conditions: growth OD

Measured: normalized growth

C[C@@H]1CC(Cl)CC[C@H]1C(=O)OC(C)(C)C (some centres not stated)
inactive: S. cerevisiae deletion strains, locus YJR075W, strain HOC1, active compounds read low 0.964 | S. cerevisiae deletion strains, locus YKL009W, strain mrt4, active compounds read low 1 | S. cerevisiae deletion strains, locus YKL068W, active compounds read low 0.98 | S. cerevisiae deletion strains, locus YKL085W, strain MDH1 (second series), active compounds read low 0.977 | S. cerevisiae deletion strains, locus YKL085W, strain MDH1, active compounds read low 0.977 | S. cerevisiae deletion strains, locus YKL160W, strain elf1, active compounds read low 1.02 | S. cerevisiae deletion strains, locus YKL190W, strain CNB1, active compounds read low 0.981 | S. cerevisiae deletion strains, locus YKR001C, strain vps1, active compounds read low 1.01 | S. cerevisiae deletion strains, locus YKR026C, strain gcn3, active compounds read low 0.985 | S. cerevisiae deletion strains, locus YKR091W, strain srl3, active compounds read low 0.982 | S. cerevisiae deletion strains, locus YLL001W, strain dnm1, active compounds read low 0.979 | S. cerevisiae deletion strains, locus YLL026W, active compounds read low 0.983 | S. cerevisiae deletion strains, locus YLL041C, strain sdh2, active compounds read low 0.982 | S. cerevisiae deletion strains, locus YLR027C, strain aat2, active compounds read low 0.982 | S. cerevisiae deletion strains, locus YLR039C, strain RIC1, active compounds read low 1 | S. cerevisiae deletion strains, locus YLR058C, strain SHM2, active compounds read low 0.991 | S. cerevisiae deletion strains, locus YLR102C, strain apc9, active compounds read low 0.991 | S. cerevisiae deletion strains, locus YLR113W, strain HOG1, active compounds read low 0.999 | S. cerevisiae deletion strains, locus YLR221C, strain rsa3, active compounds read low 1.01 | S. cerevisiae deletion strains, locus YLR258W, strain gsy2, active compounds read low 0.97 | S. cerevisiae deletion strains, locus YLR262C, strain YPT6 (second series), active compounds read low 0.965 | S. cerevisiae deletion strains, locus YLR262C, strain YPT6, active compounds read low 0.957 | S. cerevisiae deletion strains, locus YLR268W, strain sec22, active compounds read low 0.976 | S. cerevisiae deletion strains, locus YLR320W, strain mms22, active compounds read low 0.954 | S. cerevisiae deletion strains, locus YLR330W, strain CHS5, active compounds read low 0.99 | S. cerevisiae deletion strains, locus YLR342W, strain FKS1 (second series), active compounds read low 1.05 | S. cerevisiae deletion strains, locus YLR342W, strain FKS1, active compounds read low 0.98 | S. cerevisiae deletion strains, locus YLR357W, strain rsc2, active compounds read low 0.985 | S. cerevisiae deletion strains, locus YLR370C, strain arc18, active compounds read low 0.991 | S. cerevisiae deletion strains, locus YLR371W, strain rom2, active compounds read low 1 | S. cerevisiae deletion strains, locus YLR384C, strain iki3, active compounds read low 0.982 | S. cerevisiae deletion strains, locus YLR418C, strain cdc73, active compounds read low 0.972 | S. cerevisiae deletion strains, locus YML016C, strain PPZ1, active compounds read low 0.992 | S. cerevisiae deletion strains, locus YML032C, strain rad52, active compounds read low 0.967 | S. cerevisiae deletion strains, locus YML120C, strain ndi1, active compounds read low 1 | S. cerevisiae deletion strains, locus YML124C, strain tub3, active compounds read low 0.983 | S. cerevisiae deletion strains, locus YMR058W, strain fet3, active compounds read low 0.976 | S. cerevisiae deletion strains, locus YMR078C, strain ctf18, active compounds read low 0.985 | S. cerevisiae deletion strains, locus YMR125W, strain sto1, active compounds read low 0.962 | S. cerevisiae deletion strains, locus YMR129W, active compounds read low 0.961 | S. cerevisiae deletion strains, locus YMR205C, strain PFK2, active compounds read low 0.928 | S. cerevisiae deletion strains, locus YMR223W, strain ubp8, active compounds read low 1.04 | S. cerevisiae deletion strains, locus YMR231W, strain pep5, active compounds read low 0.995 | S. cerevisiae deletion strains, locus YMR263W, strain SAP30, active compounds read low 0.976 | S. cerevisiae deletion strains, locus YMR307W, strain GAS1, active compounds read low 1 | S. cerevisiae deletion strains, locus YNL067W, strain RPL9B, active compounds read low 0.959 | S. cerevisiae deletion strains, locus YNL071W, strain lat1, active compounds read low 0.985 | S. cerevisiae deletion strains, locus YNL128W, strain TEP1, active compounds read low 0.971 | S. cerevisiae deletion strains, locus YNL153C, strain GIM3, active compounds read low 0.986 | S. cerevisiae deletion strains, locus YNL183C, strain NPR1, active compounds read low 0.948 | S. cerevisiae deletion strains, locus YNL209W, strain ssb2, active compounds read low 0.989 | S. cerevisiae deletion strains, locus YNL233W, strain BNI4, active compounds read low 0.997 | S. cerevisiae deletion strains, locus YNL248C, strain rpa49, active compounds read low 1.01 | S. cerevisiae deletion strains, locus YNL250W, strain rad50, active compounds read low 0.987 | S. cerevisiae deletion strains, locus YNL271C, strain bni1, active compounds read low 0.976 | S. cerevisiae deletion strains, locus YNL298W, strain CLA4, active compounds read low 0.979 | S. cerevisiae deletion strains, locus YNL307C, strain MCK1, active compounds read low 0.995 | S. cerevisiae deletion strains, locus YNL322C, strain KRE1 (second series), active compounds read low 0.996 | S. cerevisiae deletion strains, locus YNL322C, strain KRE1, active compounds read low 0.956 | S. cerevisiae deletion strains, locus YNR049C, strain mso1, active compounds read low 0.971 | S. cerevisiae deletion strains, locus YNR052C, strain pop2, active compounds read low 0.989 | S. cerevisiae deletion strains, locus YOL006C, strain TOP1, active compounds read low 0.991 | S. cerevisiae deletion strains, locus YOL012C, strain htz1 0.765 | S. cerevisiae deletion strains, locus YOL147C, strain pex11, active compounds read low 0.992 | S. cerevisiae deletion strains, locus YOR001W, strain rrp6, active compounds read low 1 | S. cerevisiae deletion strains, locus YOR061W, strain CKA2, active compounds read low 0.993 | S. cerevisiae deletion strains, locus YOR069W, strain VPS5, active compounds read low 0.989 | S. cerevisiae deletion strains, locus YOR070C, strain gyp1, active compounds read low 0.991 | S. cerevisiae deletion strains, locus YOR080W, strain dia2, active compounds read low 0.98 | S. cerevisiae deletion strains, locus YOR083W, strain WHI5, active compounds read low 1.04 | S. cerevisiae deletion strains, locus YOR106W, strain vam3, active compounds read low 1 | S. cerevisiae deletion strains, locus YOR136W, strain idh2, active compounds read low 0.996 | S. cerevisiae deletion strains, locus YOR144C, strain elg1, active compounds read low 0.991 | S. cerevisiae deletion strains, locus YOR184W, strain ser1, active compounds read low 0.935 | S. cerevisiae deletion strains, locus YOR231W, strain MKK1, active compounds read low 1.01 | S. cerevisiae deletion strains, locus YOR265W, strain rbl2, active compounds read low 0.986 | S. cerevisiae deletion strains, locus YOR270C, strain vph1, active compounds read low 0.928 | S. cerevisiae deletion strains, locus YOR290C, strain snf2, active compounds read low 0.92 | S. cerevisiae deletion strains, locus YOR316C, strain cot1, active compounds read low 0.969 | S. cerevisiae deletion strains, locus YPL051W, strain arl3, active compounds read low 1 | S. cerevisiae deletion strains, locus YPL055C, strain LGE1, active compounds read low 0.864 | S. cerevisiae deletion strains, locus YPL078C, strain atp4, active compounds read low 1 | S. cerevisiae deletion strains, locus YPL106C, strain sse1, active compounds read low 0.962 | S. cerevisiae deletion strains, locus YPL240C, strain hsp82, active compounds read low 0.982 | S. cerevisiae deletion strains, locus YPL241C, strain CIN2, active compounds read low 0.997 | S. cerevisiae deletion strains, locus YPL256C, strain CLN2, active compounds read low 1.01 | S. cerevisiae deletion strains, locus YPR119W, strain clb2, active compounds read low 0.977 | S. cerevisiae deletion strains, locus YPR141C, strain kar3, active compounds read low 0.979 | S. cerevisiae deletion strains, locus YPR163C, strain tif3, active compounds read low 0.992 | S. cerevisiae deletion strains, locus YPR167C, strain met16, active compounds read low 0.977 | S. cerevisiae deletion strains, strain wtn01, active compounds read low 0.977 | S. cerevisiae strains, strain wild type, active compounds read low 0.984
